Measured values from PubChem BioAssay AID720540 (National Center for Advancing Translational Sciences (NCATS), 2013).
The campaign covered roughly 1,300 compounds. About 460 (35%) were called active. Not shown: some 39% with an inconclusive outcome. Calls come from the whole dose curve; as a rule, active = well fitted inhibition curve with a large enough effect; inconclusive = small, poorly fitted or top-dose-only effect; inactive = flat fitted curve, though single readings scatter. This is one part of the list.

biological target: Protein phosphatase EYA2 (Homo sapiens) (UniProt O00167); assay: qHTS for Inhibitors of the Phosphatase Activity of Eya2: Confirmatory Assay for Cherry-picked Compounds; conditions: purified EYA2 phosphatase activity, qHTS confirmation; series mostly up to 46.1 µM; activity change, negative = inhibition: at the top concentration; note: nearly all actives have a fitted effect of over 65% in size;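 for activity change, negative = inhibition: 0% = DMSO wells and -100% = EGTA control giving full inhibition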
Outline: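 Eya2 (0.2 uM working solution) preincubated 10 min at room temperature with compound in pH 7.5 HEPES buffer with MgCl2, BSA, DTT. OMFP added (50 uM working solution), 10 min more; fluorescence 485/525 nm, normalized to EGTA and DMSO.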
Potency is the fitted concentration of half-maximal effect.

Sequence of Protein phosphatase EYA2 (Homo sapiens) (O00167 whole entry, looked up): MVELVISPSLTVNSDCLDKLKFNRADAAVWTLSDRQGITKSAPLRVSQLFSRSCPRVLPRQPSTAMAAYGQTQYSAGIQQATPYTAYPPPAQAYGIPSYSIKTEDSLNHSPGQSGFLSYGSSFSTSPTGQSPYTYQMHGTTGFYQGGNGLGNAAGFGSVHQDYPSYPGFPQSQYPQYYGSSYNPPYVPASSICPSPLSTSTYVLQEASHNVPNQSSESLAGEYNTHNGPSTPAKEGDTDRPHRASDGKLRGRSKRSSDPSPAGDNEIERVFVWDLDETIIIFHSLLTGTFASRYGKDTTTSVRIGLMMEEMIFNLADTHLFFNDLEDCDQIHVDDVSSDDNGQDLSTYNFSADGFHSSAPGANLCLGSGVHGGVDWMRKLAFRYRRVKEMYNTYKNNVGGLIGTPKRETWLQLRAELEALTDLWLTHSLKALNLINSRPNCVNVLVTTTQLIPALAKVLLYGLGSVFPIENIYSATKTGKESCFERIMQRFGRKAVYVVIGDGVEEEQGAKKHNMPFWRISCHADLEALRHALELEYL

Potency, active:
O=C(Nc1nc(-c2ccccn2)cs1)C1CC(=O)N(c2ccc3c(c2)OCCO3)C1 (stereo unspecified) 7.57 µM
COc1ccc(OC)c(Nc2nc(-c3sc(N)nc3C)cs2)c1 8.49 µM
Cc1n[nH]c(=S)n(NC(=O)CC(=O)Nn2c(=S)[nH]nc(C)c2=O)c1=O 1.51 µM
CN1C=C/C(=C\c2cc[n+](C)c3ccccc23)c2ccccc21 16.9 µM
O=c1[nH][nH]cc1C=Nc1cc(Cl)ccc1O 5.36 µM
COc1ccccc1Nc1cc(C)nc2c(C)ccc([N+](=O)[O-])c12 19 µM
O=C(O)c1cc(-c2ccc(/C=C3\NC(=O)N(c4ccc(Cl)cc4)C3=O)o2)ccc1Cl 8.49 µM
COc1cc(/C=C2\C(C)=C(C#N)c3nc(N)c(C#N)c(C)c32)ccc1OCC(=O)O 16.9 µM
Cc1c(CC(=O)NCCCC(=O)O)c(=O)oc2cc3occ(-c4ccccc4)c3cc12 19 µM
C1=Cc2ccccc2/C1=C\c1cc[cH-]c1.[Fe+2].c1cc[cH-]c1 10.7 µM
O=C(/C=C/c1ccco1)Oc1cccc2cccnc12 15.1 µM
CC(=O)Nc1ccc(S(=O)(=O)NC2=C(N3CCN(Cc4ccccc4)CC3)C(=O)c3ccccc3C2=O)cc1 19 µM
CC1CCC2C(=O)N(c3ccc(C(=O)Oc4cccc5cccnc45)cc3)C(=O)C2C1 (stereo unspecified) 8.49 µM
COC(=O)c1cc2c(ccc3ccccc32)oc1=O 7.57 µM
CCCCC(=O)NC(c1ccco1)c1cc(Cl)c2cccnc2c1O (stereo unspecified) 3.38 µM
CN1N/C(=C\c2ccccc2)N=C2C(=O)N(C)C(=O)N=C21 12 µM
CCN(Cc1cccc(S(=O)(=O)O)c1)c1ccc(C(=C2C=CC(=[N+](CC)Cc3cccc(S(=O)(=O)O)c3)C=C2)c2ccccc2S(=O)(=O)[O-])cc1 9.53 µM
Cc1cnc2c(C)ccc(C)c2c1/C=C/c1ccc(N(C)C)cc1 6.01 µM
COc1ccc(C(=O)Nc2ccc3nc(C)sc3c2)cc1S(=O)(=O)N1CCOCC1 16.9 µM
Cc1ccc(NC(=O)c2[nH]cnc2C(=O)NN)cc1 15.1 µM
CCN(CC)c1ccc(NC(=S)NC(=O)c2cccs2)cc1 13.5 µM
Cc1ccc(C(=O)Oc2ccc(C(=O)COC(=O)c3cnccn3)cc2)cc1 0.478 µM
O=S(=O)(Nc1nnc(-c2ccccc2)s1)c1ccc(Cl)cc1 15.1 µM
CCOC(=O)c1sc(NC(=O)CSc2nc(O)c(Cc3ccccc3)c(=O)[nH]2)nc1C 19 µM
Cc1ccc(NC(=O)CSc2cccc3cccnc23)c(C)c1 5.36 µM
CN(C)c1ccc(C2C=Cc3ccccc32)c2ccccc12 (stereo unspecified) 9.53 µM
CCOc1ccc(S(=O)(=O)N2CCN(C)CC2)cc1NC(=O)c1ccccc1F 8.49 µM
Cc1ccc2c(/C=C/c3ccc(N(C)C)cc3)c(C)cnc2c1 8.49 µM
O=C(NC1CC1)c1ccc2nc(-c3ccco3)c(-c3ccco3)nc2c1 13.5 µM
CN(C)c1ccc(N=c2sc3ccccc3n2C)cc1 7.57 µM
O=C(O)c1ccc(Nc2nc(-c3ccccc3)nc3ccccc23)cc1 8.49 µM
CCN(CC)c1ccc(NC(=O)COC(=O)CSc2ccc(Br)cc2C)cc1 12 µM
COc1cc(NC(=O)c2cccs2)c(OC)cc1NC(=O)Cc1ccccc1 10.7 µM
Cc1c(C(=O)O)c(O)cc2c1C(=O)c1c(O)c([C@H]3O[C@H](CO)[C@@H](O)[C@H](O)[C@H]3O)c(O)c(O)c1C2=O 16.9 µM
O=C(CSc1ccc(-c2ccccn2)nn1)Nc1cccc(F)c1 3.79 µM
Cc1cccc(C)c1Nc1c(-c2ccccn2)nc2ccccn12 7.57 µM
COc1cc(OC)c(OC)cc1/C=C1\C=Cc2ccccc21 8.49 µM
Cc1ccc(NC(=O)CN2C(=O)S/C(=C\c3cc(Cl)c(OCC(=O)O)c(Cl)c3)C2=O)cc1 19 µM
COc1cc(NC(=O)c2cccs2)c(OC)cc1NC(=O)CCn1nnc2ccccc21 16.9 µM
O=C(Nc1cc([N+](=O)[O-])ccc1O)c1cccc(C(=O)Nc2cc([N+](=O)[O-])ccc2O)c1 3.79 µM
O=C1/C(=C/c2ccco2)SC(=S)N1c1cccnc1 12 µM
O=c1cc2oc3cc(O)c(O)cc3c(-c3ccccc3[N+](=O)[O-])c-2cc1O 16.9 µM
COc1cc(/C=C2/C=Cc3ccccc32)ccc1N(C)C 6.75 µM
CN(C)c1ccc(/C=C2\C=Cc3ccccc32)cc1 6.01 µM
CC(=O)c1ccc(OC(=O)/C=C/c2ccccc2)cc1 4.26 µM
CCOc1ccc2c(c1)-c1c(ssc1=S)C(C)(C)N2C(=O)CSC1=NCCS1 16.9 µM
CC1C=CCC2C(=O)N(c3ccc(OC(=O)c4ccco4)cc3)C(=O)C12 (stereo unspecified) 7.57 µM
CNC(=O)c1ccc(Nc2nnc(-c3ccc(C(N)=O)cc3)c3ccccc23)cc1 4.78 µM
CC(=O)Nc1ccc(S(=O)(=O)O)c2cc(S(=O)(=O)O)c(N=Nc3ccc(N=Nc4ccc(S(=O)(=O)O)cc4)c4ccc(S(=O)(=O)O)cc34)c(O)c12 1.51 µM
NC(=O)c1c(NC(=O)c2ccc(N3C(=O)CCC3=O)cc2)sc2c1CCCC2 1.51 µM
CC(=O)c1ccc(NS(=O)(=O)c2cccc(C(=O)Nc3ccccc3C(=O)O)c2)cc1 15.1 µM
COc1cc(N(C)C)c(OC)cc1/C=C1\C=Cc2ccccc21 5.36 µM
O=C(O)c1c(Br)c(Br)c(Br)c(Br)c1C1c2ccc(O)cc2Oc2cc(O)ccc21 1.35 µM
CCOC(=O)C(C)Sc1nc(-c2ccccn2)ncc1OC (stereo unspecified) 2.13 µM
COc1ccc(C(NC(C)=O)c2ccc3cccnc3c2O)cc1OC (stereo unspecified) 1.69 µM
CC(C)C(=O)NC(c1ccc(Cl)cc1Cl)c1ccc2cccnc2c1O (stereo unspecified) 5.36 µM
CCOc1ccc(/C=C2\SC(=S)N(CCC(=O)Nc3ccc(C(=O)O)cc3)C2=O)cc1 19 µM
O=C(O)C1=NN(c2cc(Cl)c(S(=O)(=O)O)cc2Cl)C(=O)C1 8.49 µM
Oc1c(Br)cc(Br)cc1CNc1cccc2cccnc12 7.57 µM

Activity change, negative = inhibition, inactive:
O=C(COC(=O)c1cc(-c2cccnc2)nc2ccccc12)Nc1ccc(F)cc1F -21.4%
COC(=O)c1sc2cc(C(F)(F)F)cnc2c1-c1cccnc1 -1.68%
Cn1c(=O)n(CCO)c(=O)c2c1nc(Br)n2Cc1ccccc1 -3.69%
CCc1nc2ccc(C(=O)NCCOc3ccc(OC)cc3)cn2c1N(CCC(C)C)CCN(C)C -16.6%
O=C(Nc1nc2c(F)cc(F)cc2s1)c1ccc([N+](=O)[O-])o1 -27.1%
COc1ccc(C(=O)N2CCOCC2)cc1S(=O)(=O)N1CCCc2ccccc21 -12.4%
CCN(CC)C(=O)c1ccc(O)c(OC)c1 1.29%
COc1cccc(OC)c1C(=O)OCC(=O)NCC1CCCCC1 -9.42%
O=C(CCn1c(=O)oc2ccccc21)NCc1ccc2c(c1)OCO2 -2.46%
NCC(=O)Nc1ccc(Cl)cc1C(=O)c1ccc[nH]1 -11.7%
CCOC(=O)c1ccc(NC(=S)N2CCN(CCN=CC3=C(O)CC(c4ccccc4)CC3=O)CC2)cc1 (stereo unspecified) -0.24%
CCc1nc2ccc(C(=O)NCCCN(C)C)cn2c1N(C)Cc1ccc(OC)cc1 -5.22%
COC(=O)C(Sc1ccc(Cl)cc1)C1SC(=S)N(Cc2ccccc2)C1=O (stereo unspecified) -27.9%
Cn1c(=O)c2[nH]c(COc3ccccc3)nc2n(C)c1=O -12.9%
Cc1cccn2c(=O)c3cc(S(=O)(=O)c4ccc(F)cc4)c(=N)n(Cc4ccco4)c3nc12 -12.7%
CCC(=O)c1cn(CC(=O)Nc2c(C)cccc2C)c2ccccc12 -9.78%
COc1ccc(C(=O)OCC(=O)Nc2ccc(N3CCOCC3)cc2)cc1 -5.25%
Cc1ccc(-n2nnnc2C(=Cc2ccc(N(C)C)cc2)c2nnnn2-c2ccc(C)cc2)cc1 -11.3%
COc1ccc(N)cc1-n1c(C)ccc1C -0.42%
Cc1ccc(Nc2nc(N)nc(CSc3nnc(C)s3)n2)cc1 -27.8%
Cn1c(=O)c2cc(S(=O)(=O)Nc3cccc(F)c3)ccc2n(C)c1=O -21.5%
OC(c1ccc(Cl)cc1)c1nccc2ccccc12 (stereo unspecified) -9.24%
COc1ccc(NC(=O)c2cc(-c3ccco3)nc3ccccc23)cn1 -26.4%
Cc1cc(C)c(OCCCCN(C)Cc2ccccc2)c(C)c1 22.9%
NC(=O)C1CCN(CC(=O)Nc2ccc3c(c2)OCO3)CC1 22.6%
CCCc1cc(=O)[nH]c(SCC(=O)Nc2ccc(C)cc2)n1 -8.55%
O=C(NC1CCCCC1)N1CCN(C2CCCCC2)CC1 2.04%
C[C@H](CCC(=O)NCC(=O)O)[C@H]1CC[C@H]2[C@@H]3[C@H](O)C[C@@H]4C[C@H](O)CC[C@]4(C)[C@H]3C[C@H](O)[C@]12C -6.72%
Cc1ccc(NC(=O)c2cc3c(CO)cnc(C)c3oc2=Nc2cccc(C(N)=O)c2)cc1 -28.9%
C[C@@]12CCC=C[C@H]1[C@H](c1ccc3ccccc3c1/C=C/c1ccccc1)N(Cc1ccccc1)C2=O -29.4%
COc1cc2c(cc1OC)C(c1ccc([N+](=O)[O-])cc1)NCC2 (stereo unspecified) -11.5%
COc1ccc(S(=O)(=O)N2CCC3CC2c2cc(N4CCOCC4)ccc23)cc1 (stereo unspecified) 17.1%
COc1ccc(CN(CCN(C)C)c2ccccn2)cc1 -3.21%
COc1ccc(N2CCN(C(c3ccco3)c3sc4nc(C)nn4c3O)CC2)cc1 (stereo unspecified) -27.1%
COc1ccc(/C=C/C(=O)Nc2ccc3nc4n(c(=O)c3c2)CCCC4)cc1 -23.1%
CCSc1nnc(-c2ccc(S(=O)(=O)N3CCOCC3)cc2)n1C 2.37%
CC12CC3(C)CC(C)(C1)CC(C(=O)NC(=S)N1CCOCC1)(C2)C3 -20%
